Where “and” joins values, the source holds several entries; their conditions need not be identical. Identical values can stand only once. Hit rate of the full screen: of about 410,000 compounds, about 18,000 (4.4%) were called active. Another 7% or so got no clear call; they are omitted. The sample holds actives, similar compounds and a random draw of the others, so the mix is not that of the screen. Unmarked numbers belong to inactive results. Cut-off read from the data, not from the text of the source: active = activity change below about -60%; inconclusive = no clear call, values can overlap the other calls; inactive = above about -39%.
assay: qHTS Assay for inhibitors of the human cytomegalovirus (HCMV); settings: HFF cells, HCMV-luciferase reporter, 72 h; at 57.5 µM; hits give low values
Method in brief: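 HFF cells seeded 16 h at 37C, treated with compounds, infected with luciferase-reporter HCMV at MOI 1 PFU/cell; luciferase read at 72 h post infection, normalized to buffer-only and Salinomycin controls.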
% is set by controls: 0 for no effect and ±100 for the full control effect.

Compound | activity change, negative = inhibition
Cc1ccc(-n2c(=O)c3cccnc3n2CC(=O)NCc2ccc(F)cc2)cc1C | -0.36%
CC(C)Nc1ncnc2c1nnn2Cc1ccccc1 | 45.3%
CCCCN(CC)CCCNC(=O)c1nn(C)c2c1CSc1ccccc1-2 | -32.8%
CCOC(=O)c1c(CN2CCOCC2)n(-c2ccccc2)c2ccc(O)cc12 | -73% (active)
CC1=C(C(=O)N(C)C)CC(CC(=O)NCCc2ccccn2)C(=O)N1CCC1=CCCCC1 (stereo not drawn) | 8.56%
O=c1cc(CSc2ncn[nH]2)[nH]c2ccc(F)cc12 | 10.7%
CCCCN(CC)CCCNC(=O)c1nn(C)c2c1CS(=O)(=O)c1ccccc1-2 | -8.91%
CCCCNC(=O)C1CCCN(c2nnc(C)c3c(C)n(-c4ccc(Cl)cc4)nc23)C1 (stereo not drawn) | -6.23%
CCOc1cc(C(=O)N2CCc3cc(OC)c(OC)cc3C2)ccc1OC(F)F | -71.6% (active)
CCOc1cc2[nH]c(=S)n(Cc3ccc(C(=O)N4CCN(C)CC4)cc3)c(=O)c2cc1OCC | -95.9% (active)
C/C(=N/NC(=O)CSc1ccccn1)c1ccc([N+](=O)[O-])cc1 | 21.4%
Cc1cccc(-n2c(=O)c3c(c4cc(C)ccc4n3C)n(CC(=O)Nc3ccccc3Cl)c2=O)c1 | -1.31%
CCCCn1c(N)c(N(CC)C(=O)/C=C/c2ccco2)c(=O)[nH]c1=O | 14.2%
COC(=O)c1c(NC(=O)CN2CCN(S(=O)(=O)c3ccccc3[N+](=O)[O-])CC2)sc2c1CCC(C)C2 (stereo not drawn) | -60.3% (active)
CC(=O)c1ccc(S(=O)(=O)N2CCC(Oc3ccc(-n4cnnn4)cc3)CC2)cc1 | -16.1% and 9.96%
OC[C@@H]1CN(Cc2cccs2)C[C@H](n2cnc3c(Nc4ccccc4)ncnc32)O1 | -28.3%
Cc1ccc(/C=N/NC(=O)C(NC(=O)c2ccccc2)c2n[nH]c(=O)c3ccccc23)cc1 (stereo not drawn) | 19.8%
CCN(CC)CCNC(=O)c1cc2c(=O)oc3ccc(C)cc3c2s1 | 3.23%
CCN(CC(=O)Nc1cccc(S(N)(=O)=O)c1)Cc1nc2ccccc2c(=O)[nH]1 | -27.6%
O=C1CSC2(C(=O)N(Cc3ccccc3)c3ccccc32)N1c1cccc(F)c1 (stereo not drawn) | -27.5%
Clc1ccc(C[n+]2cc(-c3ccc(Cl)cc3)n3c2CCC3)cc1 | -74.1% (active)
COc1ccc(-c2cc(-c3ccccc3)nc3c2COc2ccc(Cl)cc2-3)cc1 | 9.57%

Compound | activity change, negative = inhibition
C=C(C)CNC(=S)N/N=C/c1ccccc1OCC(=O)O | -63.4% (active)
Cn1c(=O)c(C(=O)O)nn(-c2ccccc2)c1=O | -0.182%
COc1cc(CN(CC2CCCO2)C(=O)c2ccccc2F)cc(OC)c1OC (stereo not drawn) | -11.3%
Cc1ccc(NC(=O)c2ccc(CN3CC(=O)N4CCCCC4C3=O)cc2)c(Cl)c1 (stereo not drawn) | 48%
O=C(CC1Oc2ccc(Cl)cc2NC1=O)NCc1ccccc1 (stereo not drawn) | -7.24%
COc1cccc(-n2c(=O)c3c(C)c(C(=O)N(C)C)sc3n(Cc3cccc(C)c3)c2=O)c1 | -2.38%
CCN(CC)P(=O)(/C(Cl)=C\Nc1c(C)n(C)n(-c2ccccc2)c1=O)N(CC)CC | 54%
Cc1ccccc1CN1C[C@@H]2C[C@@H](c3cn(C)nc3-c3ccccc3)N3CCC[C@@]23C1=O | 32.8%
Cc1ccc(CCNC(=O)CN2C(=O)CSc3ccc(S(=O)(=O)N4CCOCC4)cc32)cc1 | -26.9%
O=c1o[nH]c(-c2ccccc2)c1N=Nc1c(F)cccc1Cl | -12.9%
O=C(NNS(=O)(=O)c1ccccc1)c1cnn(-c2ccc(Cl)cc2)c1C(F)(F)F | 2.04%
COc1ccc(C(=O)Nc2cc(S(=O)(=O)N3CCCC3)ccc2Cl)cc1 | -31.9%
CCCCNC(=O)c1ccc2c(c1)NC(=O)C(C(C)C)N2 (stereo not drawn) | 7.34%
CCc1cccc(CC)c1NC(=O)Cn1c(=O)c(-c2cc(C)ccc2NC(C)=O)nc2ccccc21 | -4.17%
COc1cc(OC)cc(C(=O)Nc2nnc(SCC(=O)NCC3CCCO3)s2)c1 (stereo not drawn) | -2.96%
Cc1ccccc1NCC(=O)N/N=C\c1ccc([N+](=O)[O-])s1 | -78.2% (active)
CCOC(=O)c1cc(NC(=O)c2ccc(F)cc2)c(=O)n2c1oc1ccccc12 | -11.8%
O=C(NC1CCCC1)c1csc(C(O)c2cccc(Cl)c2)n1 (stereo not drawn) | -12.9%
c1ccc(CSCCc2ccncc2)cc1 | -24.8%
O=C(CCNC(=O)c1ccc(Br)cc1)Nc1cccc(S(=O)(=O)N2CCCCC2)c1 | -23.8%
Cc1ccc(Cn2c(CCCNC(=O)C3CCCCC3)nc3ccccc32)cc1 | -11.7%

Source: PubChem BioAssay AID1259415 (National Center for Advancing Translational Sciences (NCATS), 2018)
